The values below come from publication PMC7862700, “An all-to-all approach to the identification of sequence-specific readers for epigenetic DNA modifications on cytosine”.

What all share (assay): DAPPL (digital affinity profiling via proximity ligation, sequencing); 10 mM Tris-HCl pH 7.5, 50 mM NaCl, 1 mM DTT, 4% glycerol, room temperature, 30 min; GST-TFs on glutathione beads, 16-mer random dsDNA library, 0.1% formaldehyde crosslink after washing; high values mean tight binding
The target in one assay is T1, FLI1 (Homo sapiens, UniProt Q01543 1-452).
T1 sequence: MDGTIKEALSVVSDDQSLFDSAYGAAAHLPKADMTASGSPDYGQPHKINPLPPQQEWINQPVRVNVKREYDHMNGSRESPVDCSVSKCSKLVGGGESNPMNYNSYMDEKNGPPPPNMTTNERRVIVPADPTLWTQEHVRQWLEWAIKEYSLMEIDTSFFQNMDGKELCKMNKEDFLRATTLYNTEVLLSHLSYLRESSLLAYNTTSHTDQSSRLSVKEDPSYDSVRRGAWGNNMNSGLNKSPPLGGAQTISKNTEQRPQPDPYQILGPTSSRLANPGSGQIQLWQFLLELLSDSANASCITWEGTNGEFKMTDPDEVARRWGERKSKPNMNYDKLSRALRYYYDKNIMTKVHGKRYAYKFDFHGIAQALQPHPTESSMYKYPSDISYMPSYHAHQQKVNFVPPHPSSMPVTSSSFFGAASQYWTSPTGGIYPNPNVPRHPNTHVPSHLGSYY
As to conditions: protein: recombinant; tags: N-terminal GST; dsDNA, one strand shown. Summed up: (§1)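 The binding signal reported is, for every hexamer, its read frequency for a factor over its read frequency for the tag-only sample. Reads came from pools of yeast-expressed, GST-fused human transcription factors on glutathione beads, barcoded with DNA and mixed with that sample, which were incubated with 200 nmole of a random double-stranded 16-mer DNA library in Tris/NaCl/DTT/glycerol buffer at room temperature for 30 min. After washing, the pools were crosslinked with 0.1% formaldehyde, proximity-ligated with BsaI/T4 ligase for 1 h at 37 °C, PCR-amplified and sequenced on an Illumina NextSeq500.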

The target of another assay is T2, ELK1 (Homo sapiens, UniProt P19419 1-428).
T2 sequence: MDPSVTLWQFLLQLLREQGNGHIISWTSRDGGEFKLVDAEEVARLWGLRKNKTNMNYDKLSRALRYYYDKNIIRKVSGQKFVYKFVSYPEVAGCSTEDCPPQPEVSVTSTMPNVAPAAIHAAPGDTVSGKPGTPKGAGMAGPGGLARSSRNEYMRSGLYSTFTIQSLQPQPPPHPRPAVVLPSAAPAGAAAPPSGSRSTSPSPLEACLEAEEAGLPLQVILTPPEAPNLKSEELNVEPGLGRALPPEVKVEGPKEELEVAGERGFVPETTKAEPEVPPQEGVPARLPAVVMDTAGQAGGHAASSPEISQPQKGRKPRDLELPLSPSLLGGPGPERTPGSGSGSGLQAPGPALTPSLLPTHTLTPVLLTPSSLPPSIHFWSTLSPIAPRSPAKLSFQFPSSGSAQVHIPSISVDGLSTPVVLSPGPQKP
The following applies: protein: recombinant; tags: N-terminal GST; dsDNA, one strand shown. Summed up:
as §1

Another assay has as its target T3, GABPA (Homo sapiens, UniProt Q06546 1-454).
T3 sequence: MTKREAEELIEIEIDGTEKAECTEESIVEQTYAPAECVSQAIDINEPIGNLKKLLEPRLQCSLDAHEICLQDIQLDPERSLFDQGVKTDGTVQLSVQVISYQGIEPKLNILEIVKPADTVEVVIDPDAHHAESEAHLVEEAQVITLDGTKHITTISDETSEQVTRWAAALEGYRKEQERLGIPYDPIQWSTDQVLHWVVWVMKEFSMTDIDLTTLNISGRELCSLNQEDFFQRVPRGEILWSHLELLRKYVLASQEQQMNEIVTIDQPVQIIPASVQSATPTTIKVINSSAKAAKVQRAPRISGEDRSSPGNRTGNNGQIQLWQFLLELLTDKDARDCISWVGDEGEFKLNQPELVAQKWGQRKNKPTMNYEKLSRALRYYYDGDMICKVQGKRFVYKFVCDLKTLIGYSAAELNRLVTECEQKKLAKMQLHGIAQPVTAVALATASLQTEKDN
As to conditions: protein: recombinant; tags: N-terminal GST; dsDNA, one strand shown. Put shortly: as §1

The target in a further assay is T4, ERG (Homo sapiens, UniProt P11308 1-479).
T4 sequence: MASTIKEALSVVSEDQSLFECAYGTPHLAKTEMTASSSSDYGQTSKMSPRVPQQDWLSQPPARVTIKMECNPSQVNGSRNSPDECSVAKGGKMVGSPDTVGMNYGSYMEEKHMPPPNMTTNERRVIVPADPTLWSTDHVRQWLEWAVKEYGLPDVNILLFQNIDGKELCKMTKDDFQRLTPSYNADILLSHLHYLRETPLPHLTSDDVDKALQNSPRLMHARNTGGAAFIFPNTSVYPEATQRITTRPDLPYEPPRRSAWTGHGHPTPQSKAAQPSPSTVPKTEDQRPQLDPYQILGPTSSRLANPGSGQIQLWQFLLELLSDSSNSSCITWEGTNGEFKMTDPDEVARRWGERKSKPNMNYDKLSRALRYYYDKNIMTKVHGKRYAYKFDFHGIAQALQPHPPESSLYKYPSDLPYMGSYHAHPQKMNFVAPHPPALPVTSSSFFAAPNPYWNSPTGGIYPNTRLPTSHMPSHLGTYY
The following applies: protein: recombinant; tags: N-terminal GST; dsDNA, one strand shown. Put shortly:
as §1

The target in the next assay is ELF1 (Homo sapiens, UniProt P32519 1-619). As to conditions: protein: recombinant; tags: N-terminal GST; dsDNA, one strand shown. Put shortly:
as §1

A further assay deals with T5, EHF (Homo sapiens, UniProt Q9NZC4 1-300).
T5 sequence: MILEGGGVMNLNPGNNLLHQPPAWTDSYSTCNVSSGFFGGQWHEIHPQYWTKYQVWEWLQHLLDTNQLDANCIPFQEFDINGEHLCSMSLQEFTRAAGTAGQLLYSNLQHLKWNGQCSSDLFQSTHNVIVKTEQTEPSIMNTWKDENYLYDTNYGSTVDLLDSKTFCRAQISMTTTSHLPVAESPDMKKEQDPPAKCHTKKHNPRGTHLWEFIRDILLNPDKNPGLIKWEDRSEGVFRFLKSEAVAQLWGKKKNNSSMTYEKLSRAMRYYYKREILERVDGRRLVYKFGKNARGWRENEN
As to conditions: protein: recombinant; tags: N-terminal GST; dsDNA, one strand shown. Summed up: as §1

The target of another assay is SPI1 (Homo sapiens, UniProt P17947 1-270). As to conditions: protein: recombinant; tags: N-terminal GST; dsDNA, one strand shown. Summed up: as §1
A further assay concerns the target SPIB (Homo sapiens, UniProt Q01892 1-262). The following applies: protein: recombinant; tags: N-terminal GST; dsDNA, one strand shown. Summed up: as §1
Another assay has as its target T6, ELK3 (Homo sapiens, UniProt P41970 1-407).
T6 sequence: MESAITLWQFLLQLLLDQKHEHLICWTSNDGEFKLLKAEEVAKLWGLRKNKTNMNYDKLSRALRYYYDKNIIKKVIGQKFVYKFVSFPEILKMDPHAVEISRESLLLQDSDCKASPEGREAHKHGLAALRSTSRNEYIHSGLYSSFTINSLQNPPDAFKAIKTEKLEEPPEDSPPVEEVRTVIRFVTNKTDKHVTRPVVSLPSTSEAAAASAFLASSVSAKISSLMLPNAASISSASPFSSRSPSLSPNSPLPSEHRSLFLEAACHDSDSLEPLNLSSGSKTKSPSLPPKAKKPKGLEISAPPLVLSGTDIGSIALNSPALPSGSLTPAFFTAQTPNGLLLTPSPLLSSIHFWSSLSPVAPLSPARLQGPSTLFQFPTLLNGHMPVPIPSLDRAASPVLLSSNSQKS
The following applies: protein: recombinant; tags: N-terminal GST; dsDNA, one strand shown. Put shortly: as §1

For another assay, the target named is T7, FEV (Homo sapiens, UniProt Q99581 1-238).
T7 sequence: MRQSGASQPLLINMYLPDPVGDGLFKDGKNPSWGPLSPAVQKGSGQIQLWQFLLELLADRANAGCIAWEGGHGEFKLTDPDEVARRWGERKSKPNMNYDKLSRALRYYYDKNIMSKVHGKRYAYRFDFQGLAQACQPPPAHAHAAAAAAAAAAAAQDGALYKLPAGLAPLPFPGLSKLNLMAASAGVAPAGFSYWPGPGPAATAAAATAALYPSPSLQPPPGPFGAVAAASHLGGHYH
The following applies: protein: recombinant; tags: N-terminal GST; dsDNA, one strand shown. Put shortly: as §1

In the next assay the target is ETV5 (Homo sapiens, UniProt P41161 1-510). As to conditions: protein: recombinant; tags: N-terminal GST; dsDNA, one strand shown. Summed up:
as §1

The next assay has as its target HSF1 (Homo sapiens, UniProt Q00613 1-529). As to conditions: protein: recombinant; tags: N-terminal GST; chain copies: 3; dsDNA, one strand shown. Put shortly: as §1
The target of the next assay is T8, SPIC (Homo sapiens, UniProt Q8N5J4 1-248).
T8 sequence: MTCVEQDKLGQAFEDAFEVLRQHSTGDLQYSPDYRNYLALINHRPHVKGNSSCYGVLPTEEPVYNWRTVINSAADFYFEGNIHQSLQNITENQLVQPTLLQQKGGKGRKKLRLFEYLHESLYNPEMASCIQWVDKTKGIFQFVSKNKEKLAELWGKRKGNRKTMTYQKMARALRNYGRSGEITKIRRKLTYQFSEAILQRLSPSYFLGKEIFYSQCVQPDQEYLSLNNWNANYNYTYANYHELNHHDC
As to conditions: protein: recombinant; tags: N-terminal GST; dsDNA, one strand shown. Put shortly:
as §1

The target of the next assay is ELF4 (Homo sapiens, UniProt Q99607 1-663). The following applies: protein: recombinant; tags: N-terminal GST; dsDNA, one strand shown. Summed up: as §1
Sequence of ELF4 (Q99607 whole entry): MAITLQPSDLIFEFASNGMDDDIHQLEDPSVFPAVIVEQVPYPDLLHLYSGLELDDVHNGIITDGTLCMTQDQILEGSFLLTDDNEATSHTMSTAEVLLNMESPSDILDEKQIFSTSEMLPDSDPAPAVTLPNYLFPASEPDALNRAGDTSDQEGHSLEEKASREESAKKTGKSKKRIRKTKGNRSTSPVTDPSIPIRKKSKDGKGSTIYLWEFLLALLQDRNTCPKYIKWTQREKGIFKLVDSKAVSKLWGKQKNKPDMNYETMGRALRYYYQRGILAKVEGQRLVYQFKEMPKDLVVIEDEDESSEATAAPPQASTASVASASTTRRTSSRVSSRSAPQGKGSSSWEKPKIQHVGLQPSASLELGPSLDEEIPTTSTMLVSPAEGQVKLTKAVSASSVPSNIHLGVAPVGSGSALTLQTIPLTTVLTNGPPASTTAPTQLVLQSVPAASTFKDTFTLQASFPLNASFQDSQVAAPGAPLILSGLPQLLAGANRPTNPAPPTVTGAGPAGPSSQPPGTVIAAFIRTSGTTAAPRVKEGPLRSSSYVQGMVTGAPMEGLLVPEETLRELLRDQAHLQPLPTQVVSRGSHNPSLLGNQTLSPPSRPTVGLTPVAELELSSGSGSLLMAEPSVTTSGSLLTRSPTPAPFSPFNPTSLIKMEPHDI
The target in the next assay is T9, ELK4 (Homo sapiens, UniProt P28324-2 1-405).
T9 sequence: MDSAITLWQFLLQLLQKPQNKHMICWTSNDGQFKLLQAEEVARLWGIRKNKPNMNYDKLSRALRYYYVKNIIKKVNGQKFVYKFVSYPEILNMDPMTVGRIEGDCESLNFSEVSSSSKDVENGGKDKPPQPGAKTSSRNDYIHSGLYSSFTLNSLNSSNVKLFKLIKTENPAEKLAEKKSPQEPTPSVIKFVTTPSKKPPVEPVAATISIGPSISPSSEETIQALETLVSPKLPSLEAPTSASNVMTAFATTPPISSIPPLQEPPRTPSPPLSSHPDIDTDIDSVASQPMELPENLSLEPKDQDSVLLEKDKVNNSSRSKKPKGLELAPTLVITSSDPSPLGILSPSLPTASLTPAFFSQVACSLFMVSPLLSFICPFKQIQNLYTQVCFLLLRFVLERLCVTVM
The following applies: protein: recombinant; tags: N-terminal GST; dsDNA, one strand shown. Summed up: as §1

In a further assay the target is T10, ETV2 (Homo sapiens, UniProt O00321 1-342).
T10 sequence: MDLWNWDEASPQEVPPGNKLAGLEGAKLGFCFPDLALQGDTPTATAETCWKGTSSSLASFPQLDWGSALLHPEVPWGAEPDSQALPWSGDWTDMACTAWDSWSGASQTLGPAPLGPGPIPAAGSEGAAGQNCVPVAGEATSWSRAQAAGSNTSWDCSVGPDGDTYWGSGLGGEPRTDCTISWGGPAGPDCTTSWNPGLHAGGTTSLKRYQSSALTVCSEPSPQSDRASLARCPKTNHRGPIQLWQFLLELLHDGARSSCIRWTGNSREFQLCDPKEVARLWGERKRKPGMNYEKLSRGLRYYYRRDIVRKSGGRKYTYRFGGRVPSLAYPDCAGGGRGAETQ
The following applies: protein: recombinant; tags: N-terminal GST; dsDNA, one strand shown. Summed up:
as §1

In another assay the target is T11, ELF3 (Homo sapiens, UniProt P78545 1-371).
T11 sequence: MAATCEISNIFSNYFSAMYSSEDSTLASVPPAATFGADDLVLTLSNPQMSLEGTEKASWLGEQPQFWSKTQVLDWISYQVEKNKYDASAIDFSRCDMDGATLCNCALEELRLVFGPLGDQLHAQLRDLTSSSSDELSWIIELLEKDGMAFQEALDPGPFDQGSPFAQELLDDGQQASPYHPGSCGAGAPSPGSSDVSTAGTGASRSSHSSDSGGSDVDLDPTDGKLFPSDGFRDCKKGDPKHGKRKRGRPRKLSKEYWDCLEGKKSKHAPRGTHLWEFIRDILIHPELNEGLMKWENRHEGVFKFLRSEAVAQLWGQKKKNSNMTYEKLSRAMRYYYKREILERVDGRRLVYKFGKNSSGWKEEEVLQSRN
As to conditions: protein: recombinant; tags: N-terminal GST; dsDNA, one strand shown. Put shortly:
as §1

In another assay the target is CRX (Homo sapiens, UniProt O43186 1-299). The following applies: protein: recombinant; tags: N-terminal GST; dsDNA, one strand shown. Summed up: as §1
Sequence of CRX (O43186 whole entry): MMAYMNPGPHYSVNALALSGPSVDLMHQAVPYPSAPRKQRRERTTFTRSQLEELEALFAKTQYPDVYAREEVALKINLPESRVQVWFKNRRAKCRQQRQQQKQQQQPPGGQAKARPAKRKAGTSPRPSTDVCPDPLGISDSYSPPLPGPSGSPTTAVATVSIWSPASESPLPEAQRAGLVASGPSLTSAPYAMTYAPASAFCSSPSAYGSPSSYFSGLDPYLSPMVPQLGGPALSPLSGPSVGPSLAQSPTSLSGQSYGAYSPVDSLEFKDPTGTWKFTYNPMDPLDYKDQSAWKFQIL
In the next assay the target is ETV1 (Homo sapiens, UniProt P50549 1-477). As to conditions: protein: recombinant; tags: N-terminal GST; dsDNA, one strand shown. Put shortly: as §1
Sequence of ETV1 (P50549 whole entry): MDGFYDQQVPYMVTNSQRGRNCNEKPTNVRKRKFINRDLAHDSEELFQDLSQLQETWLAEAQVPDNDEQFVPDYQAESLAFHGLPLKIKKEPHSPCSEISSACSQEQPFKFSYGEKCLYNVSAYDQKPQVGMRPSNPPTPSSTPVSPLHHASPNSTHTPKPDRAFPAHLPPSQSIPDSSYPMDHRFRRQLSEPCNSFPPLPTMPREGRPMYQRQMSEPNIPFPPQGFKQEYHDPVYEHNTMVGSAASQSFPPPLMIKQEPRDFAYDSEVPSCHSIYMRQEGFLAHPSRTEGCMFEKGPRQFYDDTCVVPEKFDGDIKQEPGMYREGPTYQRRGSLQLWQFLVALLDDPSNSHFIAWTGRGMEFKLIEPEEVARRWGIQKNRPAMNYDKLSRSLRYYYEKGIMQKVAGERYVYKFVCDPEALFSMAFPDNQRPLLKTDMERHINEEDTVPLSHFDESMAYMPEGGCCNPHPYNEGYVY

Sequence of ELF1 (P32519 whole entry): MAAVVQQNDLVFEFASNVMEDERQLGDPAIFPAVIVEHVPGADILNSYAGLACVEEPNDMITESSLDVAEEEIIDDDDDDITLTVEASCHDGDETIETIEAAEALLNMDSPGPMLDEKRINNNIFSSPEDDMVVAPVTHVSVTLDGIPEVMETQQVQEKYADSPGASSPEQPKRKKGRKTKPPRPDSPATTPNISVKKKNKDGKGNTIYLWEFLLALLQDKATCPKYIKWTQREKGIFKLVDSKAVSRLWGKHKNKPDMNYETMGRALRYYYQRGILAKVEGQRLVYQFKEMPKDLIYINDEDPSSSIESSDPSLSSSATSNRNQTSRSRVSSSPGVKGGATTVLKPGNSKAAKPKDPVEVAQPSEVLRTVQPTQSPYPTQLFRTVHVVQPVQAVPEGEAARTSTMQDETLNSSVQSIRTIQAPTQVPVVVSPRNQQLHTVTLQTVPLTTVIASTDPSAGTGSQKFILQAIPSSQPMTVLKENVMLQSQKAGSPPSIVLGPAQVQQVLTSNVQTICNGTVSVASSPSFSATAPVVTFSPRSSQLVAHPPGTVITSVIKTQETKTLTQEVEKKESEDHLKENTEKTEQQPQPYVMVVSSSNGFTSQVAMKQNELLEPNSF
Sequence of HSF1 (Q00613 whole entry): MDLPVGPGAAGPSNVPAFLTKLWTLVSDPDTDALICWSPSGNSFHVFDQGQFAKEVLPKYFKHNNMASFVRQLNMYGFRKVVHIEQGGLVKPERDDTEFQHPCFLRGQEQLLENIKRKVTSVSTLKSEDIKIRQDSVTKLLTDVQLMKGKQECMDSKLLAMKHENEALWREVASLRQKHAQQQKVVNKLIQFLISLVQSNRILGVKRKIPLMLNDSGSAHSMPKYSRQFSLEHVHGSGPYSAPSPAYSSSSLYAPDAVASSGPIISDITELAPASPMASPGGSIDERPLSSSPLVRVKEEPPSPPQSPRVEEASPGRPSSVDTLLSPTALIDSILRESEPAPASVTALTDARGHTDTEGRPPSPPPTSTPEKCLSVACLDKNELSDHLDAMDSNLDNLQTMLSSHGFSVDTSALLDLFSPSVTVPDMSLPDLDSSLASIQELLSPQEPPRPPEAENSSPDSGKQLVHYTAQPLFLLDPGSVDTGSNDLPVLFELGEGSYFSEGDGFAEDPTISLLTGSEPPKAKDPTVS
Sequence of SPIB (Q01892 whole entry): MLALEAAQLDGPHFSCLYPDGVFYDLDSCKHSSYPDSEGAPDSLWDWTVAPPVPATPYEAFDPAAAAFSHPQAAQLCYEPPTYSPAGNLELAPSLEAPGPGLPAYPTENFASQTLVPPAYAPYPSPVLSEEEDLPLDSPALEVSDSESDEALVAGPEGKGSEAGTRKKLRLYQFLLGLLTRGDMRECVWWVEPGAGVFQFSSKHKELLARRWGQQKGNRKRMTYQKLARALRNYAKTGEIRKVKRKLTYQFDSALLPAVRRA
Sequence of ETV5 (P41161 whole entry): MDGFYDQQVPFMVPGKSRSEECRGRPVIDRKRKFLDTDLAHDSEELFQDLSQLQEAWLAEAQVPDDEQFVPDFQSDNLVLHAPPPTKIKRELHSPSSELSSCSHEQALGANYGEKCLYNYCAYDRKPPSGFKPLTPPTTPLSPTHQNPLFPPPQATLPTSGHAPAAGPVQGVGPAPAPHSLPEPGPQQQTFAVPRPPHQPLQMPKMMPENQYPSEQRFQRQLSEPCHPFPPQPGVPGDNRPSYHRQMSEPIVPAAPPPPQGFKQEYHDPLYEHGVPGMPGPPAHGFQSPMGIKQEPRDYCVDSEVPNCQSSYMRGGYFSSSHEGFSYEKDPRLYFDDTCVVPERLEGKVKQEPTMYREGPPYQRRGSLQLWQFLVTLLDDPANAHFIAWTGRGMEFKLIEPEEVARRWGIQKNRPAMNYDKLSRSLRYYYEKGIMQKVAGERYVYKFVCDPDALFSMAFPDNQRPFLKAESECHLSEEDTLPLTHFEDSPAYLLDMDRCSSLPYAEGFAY

Consider AGTAAT, for which the binding signal with FLI1 was 1.02 fold enrichment (6-mer frequency, TF over GST control); with ELK1 it was 1.1 fold enrichment (6-mer frequency, TF over GST control); with GABPA, 1.16 fold enrichment (6-mer frequency, TF over GST control); with ERG it was 1.09 fold enrichment (6-mer frequency, TF over GST control); with ELF1, 1.12 fold enrichment (6-mer frequency, TF over GST control); with EHF, 1.19 fold enrichment (6-mer frequency, TF over GST control). Also, the binding signal with SPI1 is 1.17 fold enrichment (6-mer frequency, TF over GST control); with SPIB it was 1.1 fold enrichment (6-mer frequency, TF over GST control); with ELK3, 1.12 fold enrichment (6-mer frequency, TF over GST control); with FEV, 1.05 fold enrichment (6-mer frequency, TF over GST control); in the assay with ETV5, 1.12 fold enrichment (6-mer frequency, TF over GST control); with HSF1, 1.3 fold enrichment (6-mer frequency, TF over GST control). Further, the binding signal with SPIC is 1.12 fold enrichment (6-mer frequency, TF over GST control); with ELF4 it was 1.1 fold enrichment (6-mer frequency, TF over GST control); in the assay with ELK4, 1.08 fold enrichment (6-mer frequency, TF over GST control); in the assay with ETV2, 1.24 fold enrichment (6-mer frequency, TF over GST control); in the assay with ELF3 it was 1.08 fold enrichment (6-mer frequency, TF over GST control); in the assay with CRX, 1.61 fold enrichment (6-mer frequency, TF over GST control). In the assay with ETV1, the binding signal is 1.06 fold enrichment (6-mer frequency, TF over GST control).
